Measurements reported in the supplement of paper PMC13380429.

Tested on: Vero E6 infected with SARS-CoV-2
Experiment: SARS-CoV-2 infection rate relative to infected DMSO; higher = more infection, active = 60 or less
Details: 24 h

Q: For `COc1ccc(CNC(=O)Nc2ncc([N+](=O)[O-])s2)cc1` (10 µM), which SARS-CoV-2 infection rate is on record?
A: 106% (inactive)

Q: `C[C@H](Cc1ccc(O)c(O)c1)[C@@H](C)Cc1ccc(O)c(O)c1` [masoprocol] (10 µM) was tested. Which SARS-CoV-2 infection rate did it give?
A: 90% (inactive)

Q: `O=C(c1cc(S(=O)(=O)Nc2ccccc2F)c(F)cc1Cl)N1CCN2CCC[C@@H]2C1` (10 µM) was tested. Which SARS-CoV-2 infection rate did it give?
A: 104% (inactive)

Q: How did the SARS-CoV-2 infection rate turn out when `CC(C)NC(=O)c1ccc(C#Cc2ccncc2)cn1` (10 µM) was run?
A: 102% (inactive)

Q: Which SARS-CoV-2 infection rate does the source give for `CN[C@H]1CN(c2ccc3c(=O)c(C(=O)O)cn(-c4nccs4)c3n2)C[C@@H]1OC` [voreloxin] (0.833333 µM) here?
A: 104% (inactive)

Q: For `CCc1cccc(N(C)C(=N)Nc2cccc3ccccc23)c1` [aptiganel] (10 µM), which SARS-CoV-2 infection rate is on record?
A: 104% (inactive)

Q: `Fc1ccc(-c2c3cccc(C(F)(F)F)c3nn2Cc2ccc(F)cc2Cl)cc1` (10 µM) was tested. Which SARS-CoV-2 infection rate did it give?
A: 95.5% (inactive)

Q: With `O=C1OC2(c3ccc(O)cc3Oc3cc(O)ccc32)c2ccccc21` [fluorescein] (10 µM) as the molecule, how does the SARS-CoV-2 infection rate read?
A: 110% (inactive)

Q: With `CC(O)CN1CCN(CC(=O)[O-])CCN(CC(=O)[O-])CCN(CC(=O)[O-])CC1.[Gd+3]` (stereo not given) [gadoteridol] (10 µM) as the molecule, how does the SARS-CoV-2 infection rate read?
A: 108% (inactive)

Q: How did the SARS-CoV-2 infection rate turn out when `O=C(O)c1cc(N2N=C(C(F)(F)F)/C(=C/c3ccc(-c4ccccc4)o3)C2=O)ccc1Cl` (10 µM) was run?
A: 97% (inactive)

Q: For `CS(=O)(=O)N1CCN(Cc2cc3nc(-c4cccc5[nH]ncc45)nc(N4CCOCC4)c3s2)CC1` (10 µM), which SARS-CoV-2 infection rate is on record?
A: 89% (inactive)

Q: With `FC(F)(F)C(F)(F)C(F)(F)C(F)(F)C(F)(F)C(F)(F)C(F)(F)C(F)(F)Br` [perflubron] (10 µM) as the molecule, how does the SARS-CoV-2 infection rate read?
A: 102% (inactive)

Q: Which SARS-CoV-2 infection rate does the source give for `NC[C@@](O)(c1ccc(Cl)cc1)c1ccc(-c2cn[nH]c2)cc1` (10 µM) here?
A: 108% (inactive)

Q: With `COCCNC(=O)Cn1cnc([N+](=O)[O-])n1` [sanazole] (10 µM) as the molecule, how does the SARS-CoV-2 infection rate read?
A: 93% (inactive)

Q: With `CC(=O)[C@H]1CC[C@H]2[C@@H]3CC=C4C[C@@H](O)CC[C@]4(C)[C@H]3CC[C@]12C` [pregnenolone] (10 µM) as the molecule, how does the SARS-CoV-2 infection rate read?
A: 112% (inactive)

Q: For `CN1CCN(C(=O)C2C(C(=O)O)[C@H]3CC[C@@H]2O3)CC1` (stereo not given in full) (10 µM), which SARS-CoV-2 infection rate is on record?
A: 110% (inactive)

Q: Which SARS-CoV-2 infection rate does the source give for `C=CCN1CC[C@]2(C)c3cc(O)ccc3C[C@H]1[C@H]2C` (10 µM) here?
A: 102% (inactive)

Q: Which SARS-CoV-2 infection rate does the source give for `CC(=O)O[C@@H]1C[C@H]2C(C)(C)C(=O)C=C[C@]2(C)[C@H]2CC[C@@]3(C)[C@H](c4ccoc4)OC(=O)[C@H]4O[C@]43[C@@]21C` [gedunin] (10 µM) here?
A: 106% (inactive)

Q: For `CC1(C)O[C@@H]2C[C@H]3[C@@H]4CCC5=CC(=O)C=C[C@]5(C)[C@@]4(F)[C@@H](O)C[C@]3(C)[C@]2(C(=O)CO)O1` (10 µM), which SARS-CoV-2 infection rate is on record?
A: 109% (inactive)

Q: How did the SARS-CoV-2 infection rate turn out when `CC(C)C[C@H](NC(=O)CNC(=O)c1cc(Cl)ccc1Cl)B1OC(=O)C(CC(=O)O)(CC(=O)O)O1` [ixazomib-citrate] (0.833333 µM) was run?
A: 106% (inactive)
